# Source: paper PMC9911399, “Two distinct binding modes provide the RNA-binding protein RbFox with extraordinary sequence specificity”
# Numbering of substitutions follows the chain as printed; changes in the protein carry UniProt numbers. Over roughly 16,000 sequences, “ka relative to ugcaugu” has its median near 0.0091; the highest 2% begin near 0.032. This is one part of a sample in which the highest values are shown more often than they occur.
# B1: UCAAUCC (DNA:RNA)
# RNA: GGGAGACCGGAAUUCAGAUUGUCCUCAAUCCUUAAAUCCCGUCGUAGCCACCA
# DNA 1: CAATCTGAATTCCGGTCTCCC
# DNA 2: TGGTGGCTACGACGGGATT
# B2: UAUUGCC (DNA:RNA)
# RNA: B1 RNA with C26A, A27U, A28U, U29G
# DNA 1: CAATCTGAATTCCGGTCTCCC
# DNA 2: TGGTGGCTACGACGGGATT
# B3: UGUUAGC (DNA:RNA)
# RNA: B1 RNA with C26G, A27U, A28U, U29A, C30G
# DNA 1: CAATCTGAATTCCGGTCTCCC
# DNA 2: TGGTGGCTACGACGGGATT
# B4: GACUGAA (DNA:RNA)
# RNA: GGGAGACCGGAAUUCAGAUUGUCCGACUGAAUUAAAUCCCGUCGUAGCCACCA
# DNA 1: CAATCTGAATTCCGGTCTCCC
# DNA 2: TGGTGGCTACGACGGGATT
# B5: UUCAGCC (DNA:RNA)
# RNA: B1 RNA with C26U, A27C, U29G
# DNA 1: CAATCTGAATTCCGGTCTCCC
# DNA 2: TGGTGGCTACGACGGGATT
# B6: ACCUUCG (DNA:RNA)
# RNA: B1 RNA with U25A, A27C, A28U, C31G
# DNA 1: CAATCTGAATTCCGGTCTCCC
# DNA 2: TGGTGGCTACGACGGGATT
# B7: ACCUAAG (DNA:RNA)
# RNA: B4 RNA with G25A, A26C, G29A, A31G
# DNA 1: CAATCTGAATTCCGGTCTCCC
# DNA 2: TGGTGGCTACGACGGGATT
# B8: UUACAAU (DNA:RNA)
# RNA: B1 RNA with C26U, A28C, U29A, C30A, C31U
# DNA 1: CAATCTGAATTCCGGTCTCCC
# DNA 2: TGGTGGCTACGACGGGATT
# B9: GAUUGAC (DNA:RNA)
# RNA: B4 RNA with C27U, A31C
# DNA 1: CAATCTGAATTCCGGTCTCCC
# DNA 2: TGGTGGCTACGACGGGATT
# B10: UAGUCCU (DNA:RNA)
# RNA: B4 RNA with G25U, C27G, G29C, A30C, A31U
# DNA 1: CAATCTGAATTCCGGTCTCCC
# DNA 2: TGGTGGCTACGACGGGATT
# B11: GUACGUA (DNA:RNA)
# RNA: B4 RNA with A26U, C27A, U28C, A30U
# DNA 1: CAATCTGAATTCCGGTCTCCC
# DNA 2: TGGTGGCTACGACGGGATT
# B12: CUUUCCU (DNA:RNA)
# RNA: B4 RNA with G25C, A26U, C27U, G29C, A30C, A31U
# DNA 1: CAATCTGAATTCCGGTCTCCC
# DNA 2: TGGTGGCTACGACGGGATT
# B13: CGGCUCG (DNA:RNA)
# RNA: B1 RNA with U25C, C26G, A27G, A28C, C31G
# DNA 1: CAATCTGAATTCCGGTCTCCC
# DNA 2: TGGTGGCTACGACGGGATT
# B14: UGCUCGG (DNA:RNA)
# RNA: B4 RNA with G25U, A26G, G29C, A30G, A31G
# DNA 1: CAATCTGAATTCCGGTCTCCC
# DNA 2: TGGTGGCTACGACGGGATT
# B15: CGCUCGG (DNA:RNA)
# RNA: B4 RNA with G25C, A26G, G29C, A30G, A31G
# DNA 1: CAATCTGAATTCCGGTCTCCC
# DNA 2: TGGTGGCTACGACGGGATT
# B16: GGCUCGA (DNA:RNA)
# RNA: B4 RNA with A26G, G29C, A30G
# DNA 1: CAATCTGAATTCCGGTCTCCC
# DNA 2: TGGTGGCTACGACGGGATT
# B17: UCCUCGA (DNA:RNA)
# RNA: B4 RNA with G25U, A26C, G29C, A30G
# DNA 1: CAATCTGAATTCCGGTCTCCC
# DNA 2: TGGTGGCTACGACGGGATT
# B18: UCGUCGG (DNA:RNA)
# RNA: B1 RNA with A27G, A28U, U29C, C30G, C31G
# DNA 1: CAATCTGAATTCCGGTCTCCC
# DNA 2: TGGTGGCTACGACGGGATT
# B19: GUCUCGA (DNA:RNA)
# RNA: B4 RNA with A26U, G29C, A30G
# DNA 1: CAATCTGAATTCCGGTCTCCC
# DNA 2: TGGTGGCTACGACGGGATT
# B20: UGCUCGA (DNA:RNA)
# RNA: B4 RNA with G25U, A26G, G29C, A30G
# DNA 1: CAATCTGAATTCCGGTCTCCC
# DNA 2: TGGTGGCTACGACGGGATT
# B21: UCGUCGA (DNA:RNA)
# RNA: B4 RNA with G25U, A26C, C27G, G29C, A30G
# DNA 1: CAATCTGAATTCCGGTCTCCC
# DNA 2: TGGTGGCTACGACGGGATT
# Biological target: T1, RBFOX1 RRM (Homo sapiens, UniProt Q9NWB1 109-208)
# T1 sequence: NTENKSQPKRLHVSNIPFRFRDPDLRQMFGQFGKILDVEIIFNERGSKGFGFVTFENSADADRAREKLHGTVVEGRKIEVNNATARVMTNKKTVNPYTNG
# Experiment: EMSA; HiTS-Eq, 1 nM pool, 10 min; buffer printed only for the single-RNA assays: 10 mM Tris pH 7.5, 150 mM NaCl, 3.4 mM EDTA, 0.001% NP-40, 30 C
# Settings: tags: His6 N-terminal (pET28a); label: 5' 32P
# In short: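 Purified RbFox RRM (wild type or mutant) was equilibrated for 10 min in 50 µL with 1 nM of a 5′-radiolabelled pool of RNA with 7 randomized nucleotides, its flanks annealed to DNA oligonucleotides, across increasing protein concentrations. Free RNA was separated by 8% native PAGE, excised, reverse-transcribed, PCR-barcoded and sequenced on an Illumina HiSeq 2500. Relative association constants came from read-count changes of each variant against the control reaction, normalised to the cognate motif.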
row,Binder,binding signal
1,B1,0.00161 KA relative to UGCAUGU
2,B2,0.012 KA relative to UGCAUGU
3,B3,0.0176 KA relative to UGCAUGU
4,B4,0.0274 KA relative to UGCAUGU
5,B5,0.0103 KA relative to UGCAUGU
6,B6,0.00839 KA relative to UGCAUGU
7,B7,0.00359 KA relative to UGCAUGU
8,B8,0.00107 KA relative to UGCAUGU
9,B9,0.0228 KA relative to UGCAUGU
10,B10,0.00776 KA relative to UGCAUGU
11,B11,0.0085 KA relative to UGCAUGU
12,B12,0.0054 KA relative to UGCAUGU
13,B13,0.0112 KA relative to UGCAUGU
14,B14,0.0361 KA relative to UGCAUGU
15,B15,0.0166 KA relative to UGCAUGU
16,B16,0.033 KA relative to UGCAUGU
17,B17,0.00976 KA relative to UGCAUGU
18,B18,0.0171 KA relative to UGCAUGU
19,B19,0.0166 KA relative to UGCAUGU
20,B20,0.0363 KA relative to UGCAUGU
21,B21,0.014 KA relative to UGCAUGU
